# Screening data as filed in PubChem.
# CYP2C9 act: CYP2C9 (human) activation; recombinant CYP2C9, luciferin-H conversion, luminescence; active compounds read high; factor 1 = untreated enzyme, 0 = blocked; activation factor at 5 µM; hit rate 1.4% among 96,000; P11712;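 active = activation factor of 2 or more for CYP2C9 at a 5 µM dose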;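 note: 0 = sulfaphenazole-blocked wells and 1 = vehicle-only wells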
# CYP2C19 activ: increases human CYP2C19 enzyme activity. P33261. recombinant CYP2C19, luciferin-H EGE luminescence; active compounds read high; 0 = fully inhibited enzyme, 1 = untreated enzyme. activation factor at 5 µM. 96,000 tested, under 10 active;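 active = activation factor of at least 2 at 5 µM in the primary screen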;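 note: 0 = wells with 2.5 mM tranylcypromine and 1 = vehicle-only wells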
# CYP2C9 inhib: human CYP2C9 inhibition; CYP2C9 Supersomes, luciferin-H conversion, luminescence; inhibition, % at 5 µM; hit rate 20% among 96,000;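 active = blocking of liver enzyme CYP2C9 beyond about 50% at 5 µM, limit read from the data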
# sEH act: increases human soluble epoxide hydrolase activity. P34913. activation, % at 2 µM. purified human sEH enzymatic activity, activator screen. hit rate 0.04% among 91,000; in the data active = activation above about 37%
# Target sequence (P34913 whole entry, looked up): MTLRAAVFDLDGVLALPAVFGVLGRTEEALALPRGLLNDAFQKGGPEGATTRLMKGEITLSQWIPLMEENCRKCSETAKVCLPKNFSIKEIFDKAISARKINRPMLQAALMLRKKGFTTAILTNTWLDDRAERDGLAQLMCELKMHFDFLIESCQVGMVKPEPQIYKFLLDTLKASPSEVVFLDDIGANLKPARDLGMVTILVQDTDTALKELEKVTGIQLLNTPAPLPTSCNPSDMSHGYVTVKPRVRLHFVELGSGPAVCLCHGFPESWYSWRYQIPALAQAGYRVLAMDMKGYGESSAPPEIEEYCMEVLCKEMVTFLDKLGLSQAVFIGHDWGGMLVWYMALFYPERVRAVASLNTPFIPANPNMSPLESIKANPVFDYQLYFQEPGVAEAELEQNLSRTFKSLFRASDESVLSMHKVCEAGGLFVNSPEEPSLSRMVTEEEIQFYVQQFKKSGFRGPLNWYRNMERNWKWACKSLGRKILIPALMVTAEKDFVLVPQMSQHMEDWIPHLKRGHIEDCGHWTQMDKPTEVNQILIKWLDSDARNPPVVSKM
# sEH inh: inhibitors of human soluble epoxide hydrolase; recombinant human sEH enzymatic activity assay; inhibition, % at 2 µM; hit rate 0.34% among 91,000; AID 707; in the data active = inhibition above about 80%
# CYP2C19 inhib: human CYP2C19 inhibition; inhibition, % at 5 µM; P33261; hit rate 21% among 96,000; CYP2C19 Supersomes, luciferin-H EGE luminescence, 30 min; AID 778;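 active = CYP2C19 inhibition above a set limit at 5 µM in the primary screen, cut at about 50% in these data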;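 note: plate controls were negative control wells for no effect and 2.5 mM tranylcypromine positive control for full effect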
# * hit, by the source's call; / = no result given. Most compounds without a hit are left out; they make up all but 27% or so of the library.
SMILES,CYP2C9 act,CYP2C19 activ,CYP2C9 inhib,sEH act,sEH inh,CYP2C19 inhib
Cc1ccc(NC(=S)N2CCN(C3CCCCC3)CC2)cc1,1,0.9,2.4,-3.4,5.1,10.3
CC(C)CC(=O)N1CCN(Cc2ccc3c(c2)OCO3)CC1,1,0.8,-1.0,-7.7,8.5,16.8
CCOC(=O)N1CCN(C(=O)c2ccc(Cl)c(S(=O)(=O)N3CCOCC3)c2)CC1,0.9,1,8.8,/,/,0.7
O=C(Cc1csc(N2CCOCC2)n1)N/N=C/c1ccc(F)cc1,0.8,0.9,21.5,-9.2,9.3,5.6
O=C(COC(=O)c1c2c(nc3ccccc13)CCCC2)Nc1ccc2c(c1)OCO2,0.2,0.2,77.3*,4.0,-4.5,75.9*
Cc1ccc(-c2nnc(SCC(=O)N3CCCC3)o2)cc1C,1.7,0.5,-71.4,-5.2,8.5,52.6*
CC(C)[C@H](N)c1nnc(SC/C=C/c2ccccc2)o1,0.8,0.2,15.6,3.0,-3.2,82.5*
N#Cc1ccccc1N=C1CCCN1Cc1ccccc1,0.8,0.2,21.6,/,/,84.6*
CCCn1c(N2CCN(CC(=O)c3c[nH]c4ccccc34)CC2)nc2c1c(=O)[nH]c(=O)n2C,0.3,0.5,69.7*,-5.0,4.6,45.6
COc1ccc(OC)c(-n2c(C)ccc2-c2ccc(S(C)(=O)=O)cc2)c1,0,0,98.5*,10.5,-9.0,96.4*
O=C(CSc1nc2ccc([N+](=O)[O-])cc2[nH]1)NCCc1ccccc1,0.2,0.2,81.0*,0.7,2.1,82.3*
COc1ccc(N(CC(=O)Nc2nccs2)S(=O)(=O)c2c(C)nn(C)c2C)cc1,0.4,0.4,64.2*,-5.7,7.8,58.3*
CCn1c2ccccc2c2cc(/C=N/n3cn[nH]c3=S)ccc21,0.7,0.2,31.8,7.6,-5.6,81.0*
O=C(NCC1CCCO1)c1cccc(N2C(=O)C3C4C=CC(C4)C3C2=O)c1 (stereo unspecified),0.9,1,12.9,4.1,-6.1,-0.6
COc1cc(C(Nc2ccccn2)c2ccc3ccc(C)nc3c2O)cc(OC)c1O (stereo unspecified),0.9,0.9,11.8,/,/,10.9
CC1CCCC(NC(=O)COC(=O)Cc2ccsc2)C1C (stereo unspecified),1.5,0.4,-48.0,-8.4,10.8,64.4*
O=[N+]([O-])c1ccc(Oc2ccc(F)cc2)c2ccncc12,0.5,0.2,49.8,-6.6,9.4,83.5*
Nc1nc(SCC(=O)NC2CCCC2)[nH]c(=O)c1-c1ccccc1,0.8,0.7,17.1,-9.9,9.7,28.9
CCOC(=O)CSc1nc2sc3c(c2c(=O)n1C1CCCCC1)CCN(C)C3,/,/,/,-5.6,7.8,/
Cc1oc(-c2ccccc2Cl)cc1-c1nn2c(-c3ccco3)nnc2s1,1,1,1.2,/,/,4.1
CC1CCN(Cc2nc3c(c(=O)n(C)c(=O)n3C)n2CCCc2ccccc2)CC1,0.6,0.9,40.0,0.9,4.0,7.3
Cc1ccc(-n2c(C)nnc2SCC(=O)Nc2ccccc2)cc1,/,/,/,0.9,-0.9,/
O=C1CSC(c2cn(-c3ccccc3)nc2-c2cccs2)N1CC1CCCO1 (stereo unspecified),0.2,0.3,80.0*,-1.9,3.4,72.8*
COc1ccc2cc(CN(CC3CCCO3)S(=O)(=O)c3ccc(C(C)=O)cc3)c(=O)[nH]c2c1 (stereo unspecified),0.4,0.6,60.0*,-0.3,1.1,35.1
COC(=O)c1c(-c2ccc(F)cc2)csc1NC(=O)c1ccco1,0.4,0.8,63.7*,10.0,-8.5,17.0
SMILES,CYP2C9 act,CYP2C19 activ,CYP2C9 inhib,sEH act,sEH inh,CYP2C19 inhib
COc1ccccc1-n1c(CNC(=O)c2ccco2)nnc1SCC(=O)Nc1nccs1,0.6,0.8,42.1,11.7,-7.8,17.1
Brc1ccccc1-c1nnc(CSc2nnnn2-c2ccccc2)o1,0.6,0.1,41.5,-15.0,13.3,92.1*
CCOC(=O)C1CCN(S(=O)(=O)c2c(C)n[nH]c2C)CC1,0.1,0.1,89.5*,-3.9,2.0,87.8*
CC12CC(NC(=O)N1CCc1ccccc1)c1cc(Cl)ccc1O2 (stereo unspecified),/,/,/,15.0,-11.8,/
CCCCOC(=O)Nc1ccc(C)c(Cl)c1,0.9,0.8,10.6,5.4,-5.7,24.8
Cc1nc2ccccc2c(=O)n1NCc1cccs1,0.8,0.3,21.4,4.8,-4.1,74.6*
CCOC(=O)C1=C(N)OC2=C(C(=O)CCC2)C1c1ccco1 (stereo unspecified),0.8,0.8,16.2,/,/,18.9
CCOC(=O)C1=C2N(C)c3ccccc3N2CCC1=O,1.1,1.1,-9.7,/,/,-7.8
Cc1ccc2cc(CN(Cc3ccco3)S(=O)(=O)c3c(C)ccc4nsnc34)c(=O)[nH]c2c1,0.1,0.5,88.7*,9.2,-9.4,54.1*
Cc1ccc(S(=O)(=O)N(CCC(=O)O)Cc2ccc(Cl)cc2)cc1,0.5,0.6,53.7*,12.1,-12.5,36.9
c1cc2c(cc1C1CCCN1)OCCCO2 (stereo unspecified),1,1,-1.9,6.7,-6.4,-0.4
N#C/C(=C(/O)c1ccco1)c1nc2ccccc2s1,0.6,0.9,36.9,4.6,-2.0,7.1
COc1cccc(-c2cc(C(=O)Nc3cccnc3)no2)c1,1.1,1,-5.1,-4.1,1.9,3.3
Cc1ccccc1NC1=C/C(=N\S(=O)(=O)c2cccs2)c2ccccc2C1=O,0.2,0.2,84.2*,0.6,2.0,81.6*
c1cc(Nc2ncnc3sccc23)cc(-c2nnc3n2CCCCC3)c1,1.1,1.1,-5.3,3.3,-2.9,-5.4
Cc1cc2oc(=O)cc(CN3CCCc4ccccc43)c2cc1C,0,0,96.1*,/,/,95.6*
O=C(Cn1ncn2c(cc3ccccc32)c1=O)NCCC1=CCCCC1,0.6,0,40.7,-9.3,9.8,99.3*
O=C1CCC(C(=O)N(Cc2ccco2)C2(C(=O)NC3CCCC3)CCCCC2)N1 (stereo unspecified),1.2,1.2,-18.9,4.3,-6.2,-17.1
Cc1ccc(S(=O)(=O)N=S(CC2CC2(Cl)Cl)CC2CC2(Cl)Cl)cc1 (stereo unspecified),0.6,0.4,43.9,7.5,-6.5,62.3*
O=C(Cn1c(=O)sc2ccccc21)NCc1ccco1,4.4*,0.3,-340.4,/,/,72.5*
COCC(C)NCc1cccc(C)c1 (stereo unspecified),1.1,0.9,-9.7,4.3,-0.8,14.9
O=C(CSc1nnc(-c2cccs2)n1-c1ccccc1)N1CCCc2ccccc21,0.1,0.5,85.3*,2.4,-0.2,48.7
CCc1ccccc1NC(=O)CSc1nnc(Cn2nnc3ccccc32)n1C,/,/,/,-5.3,9.9,/
Cc1nn2c3c(cnc2c1-c1ccc(Cl)cc1)C(=O)CC(c1ccco1)C3 (stereo unspecified),1.4,1.2,-36.8,/,/,-19.6
C=CCn1c(N)cc(=O)nc1SCC(=O)Nc1ccc2ccccc2c1,/,/,/,7.0,-1.8,/
O=S(=O)(Nc1ccc(O)c(Sc2nc3ccccc3s2)c1)c1ccc(Cl)cc1,0.9,1,14.4,7.3,-5.2,-0.6
